Hit rate of the full screen: of about 220,000 compounds, about 830 (0.38%) were called active.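 The calls were made as follows: active = compound inhibiting the enzyme by more than half at any dose during confirmatory dose-response retesting; inconclusive = strong single-dose inhibitors picked by rank but not retested; inactive = the rest.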 Only a sample is shown. Results with a measured potency or affinity are listed apart.
target: Leucine aminopeptidase (Plasmodium falciparum (isolate 3D7)) (UniProt Q8IL11); assay: P. falciparum M17LAP inhibitors, primary screen, biochemical, fluorogenic H-Leu-NHMec substrate, 1536-well (AID 1619); conditions: recombinant M17LAP, H-Leu-NHMec fluorogenic kinetic assay; at 30 µM; stronger effect = higher value;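 also: plate controls were full reaction with DMSO carrier for no effect and no enzyme background for full effect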
Sequence (Q8IL11 whole entry, looked up): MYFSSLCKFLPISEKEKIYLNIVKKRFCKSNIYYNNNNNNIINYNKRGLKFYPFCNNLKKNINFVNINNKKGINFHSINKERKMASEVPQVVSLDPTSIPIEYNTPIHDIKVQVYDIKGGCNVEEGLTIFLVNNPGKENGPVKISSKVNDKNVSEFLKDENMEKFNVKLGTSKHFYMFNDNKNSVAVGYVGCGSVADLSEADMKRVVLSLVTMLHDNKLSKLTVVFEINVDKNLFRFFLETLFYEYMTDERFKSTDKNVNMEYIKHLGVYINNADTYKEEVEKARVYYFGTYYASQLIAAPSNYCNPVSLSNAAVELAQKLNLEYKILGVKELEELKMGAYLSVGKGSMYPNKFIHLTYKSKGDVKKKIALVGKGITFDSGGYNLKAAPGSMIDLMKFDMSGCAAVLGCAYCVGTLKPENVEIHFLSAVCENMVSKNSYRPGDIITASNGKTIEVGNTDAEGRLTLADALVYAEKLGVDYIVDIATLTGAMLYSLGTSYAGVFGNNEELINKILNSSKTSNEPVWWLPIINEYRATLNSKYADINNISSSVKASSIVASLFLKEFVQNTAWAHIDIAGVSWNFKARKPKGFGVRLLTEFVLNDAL

inhibition, inactive:
CC(C)CNC(=O)C1CCN(c2ccc(S(=O)(=O)N3CCOCC3)cc2)CC1 -3.46%, CSc1nc(Cc2ccccc2)nc2ccccc12 0.06%, COc1ccc2c(c1)c(C(=O)N/N=C/c1ccc(OC)c(OC)c1)c(C)n2C -4.74%, COc1ccc2c(c1)c(C(=O)N/N=C/c1cccc(O)c1)c(C)n2C 11.1%, COCCNC(=O)CN(c1ccccc1OC)S(C)(=O)=O 6.69%, CC(=O)Nc1ccc(NC(=O)/C=C/c2ccccc2)cc1 -5.95%, COc1cccc(OCCCCN2CC(C)OC(C)C2)c1 (stereo unspecified) 8.69%, CSc1nc2cc(Cl)ccc2s1 -8.15%, O=C1OCCC1Sc1nc2cc(Cl)ccc2s1 (stereo unspecified) 11.7%, Cc1cc(C(F)(F)F)nc(SCC(=O)NC2CC3CCC2C3)n1 (stereo unspecified) 4.48%, COc1cccc(/C=N/NC(=S)Nc2cccc(C(=O)O)c2)c1O 44.2%, CC(Nc1ccc(Br)cc1)C(=O)N/N=C/c1ccccc1OCc1ccccc1 (stereo unspecified) -9.93%, Cc1ccccc1NC(C)C(=O)N/N=C/c1ccccc1OCc1cccc(Br)c1 (stereo unspecified) -0.47%, O=C(N/N=C/c1cccc(O)c1)c1ccc(COc2cccc3cccnc23)cc1 3.53%, O=C(N/N=C/c1ccncc1)c1ccc(COc2cccc3cccnc23)cc1 8.86%, COc1ccc(NC(C)C(=O)N/N=C/c2ccccc2OCc2cccc(Br)c2)cc1 (stereo unspecified) 3.79%, CC1(C)CC2CC(C)(CN2/C=C2/CCCCC2=O)C1 (stereo unspecified) 16.8%, CCC1S/C(=N/N=C/c2ccco2)N(c2ccc(F)cc2)C1=O (stereo unspecified) 5.93%, O=[N+]([O-])c1cccc2ccc(/C=C/c3ccc(C(F)(F)F)cc3)nc12 5.36%, Cc1cc(N=Cc2c(O)n(-c3ccc(C)c(C)c3)c(=O)c3ccccc23)no1 -34.1%, COc1ccc(OCC(=O)OC(C)CN2CCOCC2)cc1 (stereo unspecified) 4.55%, COc1cccc(CC(=O)n2nc(N)c3cc4ccc(OC)cc4nc32)c1 -8.98%, O=C(CCC(=O)N1CCN(S(=O)(=O)c2ccc(Cl)cc2)CC1)Nc1ccc2ccccc2c1 -4.1%, CCc1ccc(C2NC(=S)NC3=C2C(=O)CC(C)(C)C3)cc1 (stereo unspecified) -1.26%, CCOC(=O)c1c(C)[nH]c(C(=O)/C(C#N)=C/c2ccc(OC)c(OC)c2)c1C 9.47%, CC(C)NC(=O)COC(=O)c1ccc(S(=O)(=O)N2CCCC2)cc1 -2.13%, CCCS(=O)(=O)N1CCN(S(=O)(=O)c2ccccc2)CC1 -6.24%, O=C(CCC(=O)N(CC(=O)NC1CCCCC1)c1ccc2c(c1)OCCO2)Nc1ccccn1 9.63%, O=C(CSc1nnc(Nc2ccccc2F)s1)c1cc2ccccc2o1 32.5%, COc1ccc(Nc2nnc(SCC(=O)c3cc4ccccc4o3)s2)cc1 4.36%, O=S(=O)(c1ccccc1)N1CCN(c2nc(-c3cccs3)nc3ccccc23)CC1 4.27%, CC(C)CC(NC(=O)c1cccs1)c1nnc(SCc2ccc(Cl)c(Cl)c2)n1C (stereo unspecified) 4.91%, C/C=C/C(=O)OCC(=O)Nc1ccc(SC(F)F)cc1 -1.79%, Cc1nn(-c2ccccc2)c(N2CCCC2)c1/C=C1\N=C(c2ccccc2)OC1=O 2.36%, Cc1ccc(F)c(NC(=O)C2CCCCC2C(=O)O)c1 (stereo unspecified) 4.08%, O=C(O)C1CCCCC1C(=O)Nc1cccc2ccccc12 (stereo unspecified) 39.5%, O=C(O)C1CC=CCC1C(=O)Nc1ccccc1C(=O)N1CCN(c2ccc(Cl)cc2)CC1 (stereo unspecified) 56.6%, Cc1ccc(Cl)cc1NC(=O)C1CCCCC1C(=O)O (stereo unspecified) 10.3%, O=C(CCC(=O)Nc1ccc(Cl)cc1Cl)NNC(=O)[C@@H]1CCCC[C@@H]1C(=O)O -2.95%, O=C(O)C1CCCCC1C(=O)Nc1ccccc1Cl (stereo unspecified) 43.9%, COC(=O)c1ccccc1NC(=O)C1CC=CCC1C(=O)O (stereo unspecified) 29.7%, O=C(O)C1CCCCC1C(=O)Nc1ccc(F)cc1F (stereo unspecified) 41.3%, COc1ccc(C(=O)Nc2cccc(-c3nc4ncccc4o3)c2C)cc1OC 2.86%, COc1ccc(Cn2c(CCC(=O)Nc3ccc(C)cc3)nc3cccnc32)cc1 -4.5%, CCOC(=O)C(C(=O)OCC)C1CS(=O)(=O)CC1C(C(=O)OCC)C(=O)OCC (stereo unspecified) 17%, COc1ccc(CCNC(=O)CC2Nc3ccccc3NC2=O)cc1 (stereo unspecified) 3.68%, COc1ccccc1NC(=O)NCc1ccco1 4.76%, Cc1cc(=O)[nH]c(SCC(=O)Nc2ccc(Br)cn2)n1 19.5%, O=C(CNC1CC1)Nc1cc(C(F)(F)F)ccc1Cl 1.31%, O=C(O)C1=C(C(=O)Nc2cc(C(F)(F)F)ccc2Cl)CCCC1 8.32%, O=C(NNC(=O)[C@H]1CC=CC[C@H]1C(=O)O)c1ccc(Cl)cc1Cl 0.37%, O=C(O)C1CC=CCC1C(=O)NNc1c(Cl)cc(Cl)cc1Cl (stereo unspecified) 3.9%, CCOC(=O)c1cnc2c(OC)cccc2c1Nc1ccc2c(c1)OCCO2 2.45%, O=C(Nc1nc2cc3c(cc2s1)OCCO3)c1ccc(N2C(=O)CCC2=O)cc1 0.52%, O=C(O)c1cc2c(cc1Br)OCCCO2 -43.7%, COc1ccc(OC)c(NC(=O)c2cccnc2Sc2ccccc2)c1 -17.3%, CC1CC(C)CN(CCOc2ccc(Br)cc2)C1 (stereo unspecified) -2.12%, CC(C)(C)C(=O)N1CCC[C@H]1C(O)(c1ccccc1)c1ccccc1 -4.15%, OC(CNCc1ccccn1)c1ccccc1 (stereo unspecified) -7.85%, COc1cccc(NC2=CC(=O)CC(C)(C)C2)c1 -33.9%, Clc1cc(Cl)cc(Nc2ncnc(-n3cccc3)n2)c1 12.9%, Clc1ccc(Nc2ccc(Cl)nn2)cc1 -4.12%, COC(=O)C1=C(Nc2cc(Cl)cc(Cl)c2)CSC1 5.27%, S=c1[nH]nc(Nc2ccc(Cl)cc2)s1 11.5%, CCc1nc2c(c(=O)c3ccccc3n2C)c(=O)n1C1CCCCCC1 11%, O=C(Nc1ccncc1)c1cccc2ccccc12 7%, Cc1nc(NC(=O)Nc2ccc(Cl)cc2)sc1C 2.28%, N#CC(C#N)=C1C=C2C=C(N3CCCCCC3)CCC2CC1 (stereo unspecified) 10.6%, N#CC(C#N)=C1C=C2C=C(N3CCCCC3)CCC2CC1 (stereo unspecified) 0.1%, O=C1c2ccccc2C(=O)c2cc(S(=O)(=O)Nc3ccccc3)ccc21 9.48%, O=C(Nc1ccc(Cl)cc1)OCc1cn(-c2ccccc2)nn1 6.64%, C=CCSc1nnc(-c2ccccc2N=Cc2c(C)[nH]n(-c3ccccc3)c2=O)c(=O)[nH]1 56.2%, CCSc1nnc(-c2cc(Br)ccc2N=Cc2c(C)[nH]n(-c3ccccc3)c2=O)c(=O)[nH]1 0.47%, Cc1nn(-c2ccccc2)c(C)c1/C=N/O 4.53%, Cc1nn(-c2ccccc2)c(C)c1/C=N/n1c(-c2ccccc2Br)n[nH]c1=S -1.13%, CCOc1ccc(Oc2c(/C=N/NC(N)=O)c(C)nn2-c2ccccc2)cc1 3.82%, Cc1ccccc1-c1n[nH]c(=S)n1/N=C/c1c(C)nn(-c2ccccc2)c1C 6.29%, CC(C)[C@H](NC(=O)[C@H](CCCN=C(N)N)NC(=O)NC(Cc1ccccc1)C(=O)O)C(=O)NC(C=O)CCCN=C(N)N (stereo partly specified) 6.32%, O=c1[nH]c(-c2ccc3c(c2)OCO3)nc2c1sc(=S)n2-c1ccccc1 -0.6%, Cc1ccc(CN2C(=O)N/C(=C\c3ccc(-c4ccc(C(=O)O)cc4C)o3)C2=O)cc1 4.73%, Cc1cc(C(=O)O)ccc1-c1ccc(/C=C2\NC(=O)N(Cc3ccc(F)cc3)C2=O)o1 0.19%, Nc1cnc(CNc2ccccc2Cl)cn1 4.54%, CCn1c(N2CCN(S(=O)(=O)c3ccc(F)cc3)CC2)nc2ccccc21 2.95%, CC(=O)Nc1ccc(NC(=O)COC(=O)c2n[nH]c3ccccc23)cc1 2.47%, Nc1nonc1-c1nc2ccccc2n1CC(=O)N/N=C\c1ccc(-c2ccc(Cl)cc2)o1 3.34%, Nc1nonc1-c1nc2ccccc2n1CC(=O)N/N=C/c1ccc(-c2cccc(C(=O)O)c2)o1 31.4%, COc1cccc(C(=O)COC(=O)C(C)N2C(=O)C3C4C=CC(C4)C3C2=O)c1 (stereo unspecified) 4%, CC1CCc2nc(NCCO)nc(C(F)(F)F)c2C1 (stereo unspecified) 7.69%, COc1ccccc1CCc1nnc(CCC(=O)N(C)Cc2ccncc2C)o1 -1.17%, Cc1ccc2oc(=S)n(C)c2c1 3.68%, O=C(CSc1nnc(-c2ccc(O)cc2)n1Cc1ccco1)c1ccccc1 5.35%, NC(=O)c1c(NC(=S)Nc2ccccc2)sc2c1CCCC2 16.9%, CCOC(=O)c1c(NC(=S)Nc2ccc(Cl)cc2)sc(C)c1C 12.6%, CCOC(=O)c1c(NC(=S)Nc2ccc(F)cc2)sc2c1CCC2 6.14%, CCOC(=O)c1c(NC(=S)Nc2ccccc2)sc(C)c1C 26.5%, OCCN1CCN(c2nc(-c3ccccc3)nc3c2oc2ccccc23)CC1 7.26%

From PubChem BioAssay AID1619 (SRMLSC, 2009)
